The results in this text go back to the antibiotic and cytotoxicity screens of Wong et al. (2023).

The whole screen tested about 39,000 compounds, of which about 3,300 (8.5%) were called active. The full list was thinned out, with actives kept by preference.

The experiment relates to HepG2. In words: cytotoxicity call (relative viability < 0.9). The conditions noted are these: 10 µM.
As to `C[C@H](CO)N1C[C@H](C)[C@@H](CN(C)C(=O)NC2CCCCC2)Oc2ccc(NC(=O)Cn3cnnn3)cc2C1=O`, the cytotoxicity call was “inactive”. Regarding `COc1ccc(CN(C)C[C@H]2Oc3c(NC(=O)Nc4ccc(C(F)(F)F)cc4)cccc3C(=O)N([C@@H](C)CO)C[C@@H]2C)cc1`, the cytotoxicity call is “inactive”. Take `C[C@H]1CN([C@@H](C)CO)C(=O)c2cc(NC(=O)c3ccncc3)ccc2O[C@H]1CN(C)S(=O)(=O)c1ccccc1`: the cytotoxicity call is “inactive”. Regarding `O=C(CN1CCOCC1)NCC[C@H]1CC[C@H](NS(=O)(=O)c2ccc(Cl)cc2)[C@@H](CO)O1`, the cytotoxicity call is “inactive”.

On to `C#CCSC1=N[C@@]2(COCc3ccc(OC)cc3)Oc3ccccc3[C@H]([C@H]2CO[Si](C)(C)C(C)(C)C)N1C(=O)c1ccccc1`, for which the cytotoxicity call was “inactive”.

For `C[C@H]1CN([C@@H](C)CO)C(=O)Cc2cc(NC(=O)c3ccncc3)ccc2O[C@H]1CN(C)S(=O)(=O)c1ccc(Cl)cc1`, the cytotoxicity call is “inactive”. As to `CC(C)NC(=O)N(C)C[C@@H]1Oc2ncc(-c3ccc(C(=O)N(C)C)cc3)cc2C(=O)N([C@@H](C)CO)C[C@H]1C`, the cytotoxicity call was “inactive”. As for `CCOC(=O)c1cn[nH]c1`, the entry is “inactive”. As for `COc1ccc(CN(C)C[C@@H]2OCCCC[C@H](C)Oc3ccc(NC(=O)Nc4ccc5c(c4)OCO5)cc3C(=O)N([C@H](C)CO)C[C@H]2C)cc1`, the entry is “inactive”; as for `C[C@@H]1CN([C@@H](C)CO)C(=O)c2cc(C#CCN(C)C)cnc2O[C@H]1CN(C)Cc1cccc(C(=O)O)c1`, “inactive”; as for `C[C@H]1CN([C@@H](C)CO)C(=O)c2cc(NS(=O)(=O)c3cccs3)ccc2O[C@@H]1CN(C)C(=O)Nc1cccc2ccccc12`, “inactive”. As for `Cc1ccc(S(=O)(=O)Nc2ccc3c(c2)C(=O)N([C@H](C)CO)C[C@H](C)[C@@H](CN(C)C(=O)Nc2ccccc2)OCCCC[C@H](C)O3)cc1`, the entry is “inactive”.

Consider `O=C1c2c(O)cccc2Cc2cccc(O)c21`, for which the cytotoxicity call was “inactive”. For `C[C@@H]1CN([C@H](C)CO)S(=O)(=O)c2ccc(C#Cc3cccnc3)cc2O[C@H]1CN(C)C(=O)Nc1ccc2c(c1)OCO2`, the cytotoxicity call was “inactive”. As for `CCCCOc1ccc(OCCCN2CCOCC2)cc1.Cl`, the entry is “inactive”. In the case of `C[C@@H]1CCCCO[C@@H](CN(C)Cc2ccc(Cl)c(Cl)c2)[C@H](C)CN([C@H](C)CO)C(=O)c2cc(NC(=O)c3ccccc3)ccc2O1` it was “inactive”. In the case of `O=C(C[C@H]1CC[C@@H]2NC[C@H](O)COC[C@H]2O1)NCCN1CCCCC1`, the cytotoxicity call was “inactive”.

With `O=C1NCCc2c(O)cccc21`, the cytotoxicity call was “inactive”. In the case of `C[C@@H]1CCCCO[C@@H](CN(C)S(=O)(=O)c2ccc(F)cc2)[C@@H](C)CN([C@@H](C)CO)C(=O)c2cc(NC(=O)Nc3ccc(C(F)(F)F)cc3)ccc2O1` it was “active”; in that of `CC[C@@H](Sc1n[nH]c(=O)[nH]c1=O)C(=O)O`, “inactive”; in that of `COc1ccc([Si](C)(C)[C@@H]2[C@@H](CCO)O[C@]3(C(=O)N(Cc4ccccc4)c4ccc(N(C=O)c5ccccc5)cc43)[C@H]2C)cc1`, “active”. In the case of `C=CCNC(=O)[C@H]1[C@@H]2C(=O)O[C@@H](c3ccccc3)[C@@H](c3ccccc3)N2[C@@H](c2ccc(OCCO)cc2)[C@]12C(=O)N(C(=O)OCCOC)c1ccc(C#CC3(O)CCCCCC3)cc12` it was “inactive”.

For the compound `C[C@@H]1CN([C@H](C)CO)C(=O)c2cc(NC(=O)Nc3ccc4c(c3)OCO4)ccc2O[C@H]1CN(C)Cc1ccc(C(F)(F)F)cc1`, the cytotoxicity call was “inactive”.

For the compound `COc1ccc(CCNC(=O)[C@@]2(Sc3ccc(C)cc3)CC(=O)N(Cc3cc(C(F)(F)F)cc(C(F)(F)F)c3)[C@@H]2c2ccc(CO)cc2I)cc1`, the cytotoxicity call was “inactive”. As for `COc1ccccc1C#Cc1ccc2c(c1)O[C@@H](CN(C)Cc1cccnc1)[C@@H](C)CN([C@H](C)CO)S2(=O)=O`, the entry is “inactive”; as for `Nc1cncc(Cl)n1`, “inactive”; as for `COc1cccn(CC(=O)N2CCO[C@@H](CCN)C2)c1=O`, “inactive”.

Consider `C[C@@H]1CCCCO[C@@H](CN(C)S(=O)(=O)c2ccc(F)cc2)[C@H](C)CN([C@@H](C)CO)C(=O)c2cc(NC(=O)C3CCCCC3)ccc2O1`, for which the cytotoxicity call was “inactive”. As for `Cc1cc2n(n1)CCN(C(=O)[C@H]1CC[C@@H](N)C1)C2`, the entry is “inactive”. For `COc1ccc(NC(=O)Nc2ccc3c(c2)C(=O)N([C@@H](C)CO)C[C@@H](C)[C@H](CN(C)Cc2ccc(-c4ccccc4)cc2)O3)cc1`, the cytotoxicity call was “active”. As to `C[C@@H]1CN([C@@H](C)CO)S(=O)(=O)c2ccc(C#CCN(C)C)cc2O[C@H]1CN(C)C`, the cytotoxicity call was “inactive”. In the case of `CO[C@H]1CN(C)C(=O)c2cc(NC(=O)NC3CCCCC3)ccc2OC[C@@H](C)N(CCc2ccccc2)C[C@H]1C` it was “inactive”; in that of `O=C(C[C@@H]1CC[C@@H]2[C@H](COC[C@@H](O)CN2S(=O)(=O)c2ccccc2F)O1)NCc1ccccc1F`, “inactive”; in that of `C[C@H]1CN([C@@H](C)CO)C(=O)c2cccc(NC(=O)NC3CCCCC3)c2O[C@H]1CN(C)C(=O)Nc1ccc(C(F)(F)F)cc1`, “active”. As for `Oc1ccc(Cl)c2cccnc12` [listing 1 of 2 here], the entry is “active”; as for `Oc1ccc(Cl)c2cccnc12` [listing 2 of 2 here], “active”; as for `COc1ccc(C(=O)O)c(O)c1OC`, “inactive”. Regarding `C[C@@H]1CN([C@H](C)CO)S(=O)(=O)c2ccc(C#Cc3ccncc3)cc2O[C@H]1CN(C)C(=O)C1CCC1`, the cytotoxicity call is “active”. In the case of `Cc1cc(C(F)(F)F)cc(Cl)n1` it was “inactive”; in that of `C[C@@H]1CN([C@@H](C)CO)C(=O)c2cc(NC(=O)Nc3ccc(C(F)(F)F)cc3)ccc2O[C@@H]1CN(C)C(=O)Nc1ccc2c(c1)OCO2`, “active”; in that of `O=C(C[C@H]1CC[C@H]2[C@@H](COC[C@H](O)CN2C(=O)c2ccncc2)O1)NC1CCC1`, “inactive”. In the case of `C[C@H](N)c1ccc(Cl)cc1` it was “inactive”; in that of `C[C@@H]1CCCCO[C@@H](CN(C)C(=O)Nc2ccc(F)cc2)[C@@H](C)CN([C@H](C)CO)C(=O)c2cc(NC(=O)NC3CCCCC3)ccc2O1`, “inactive”. As for `C[C@H]1CCCCO[C@H](CN(C)Cc2ccc(Cl)c(Cl)c2)[C@@H](C)CN([C@@H](C)CO)C(=O)c2cc(NC(=O)Nc3ccccc3)ccc2O1`, the entry is “inactive”; as for `CC(C)NC(=O)N(C)C[C@H]1Oc2ccc(NS(=O)(=O)c3ccc(F)cc3)cc2C(=O)N([C@@H](C)CO)C[C@H]1C`, “inactive”.

Turning to `Cc1noc(C)c1NC(=O)Nc1ccc2c(c1)C(=O)N([C@H](C)CO)C[C@H](C)[C@H](CN(C)CC1CCCCC1)OCCCC[C@@H](C)O2`, the cytotoxicity call was “inactive”. In the case of `CNC(=O)Cc1cnc(N)s1`, the cytotoxicity call was “inactive”. As to `CCc1nc2ccc(C(=O)NCCCN3CCCC3=O)cn2c1N(CC)C(=O)NCCc1ccccc1`, the cytotoxicity call is “inactive”.

For `C[C@@H]1CCCCO[C@@H](CN(C)S(=O)(=O)c2ccc(F)cc2)[C@H](C)CN([C@H](C)CO)C(=O)c2cc(NC(=O)Nc3ccc(F)cc3)ccc2O1`, the cytotoxicity call is “active”. For the compound `C[C@@H]1CCCCO[C@H](CN(C)C(=O)Nc2ccccc2)[C@@H](C)CN([C@@H](C)CO)C(=O)c2cc(NC(=O)c3ccccc3)ccc2O1`, the cytotoxicity call was “inactive”.

Take `COc1ccccc1-c1cccc(-c2nc(C(=O)N3CCCCC3)cc3c2[C@@H](CCO)N([S@](=O)C(C)(C)C)C3)c1`: the cytotoxicity call is “inactive”. In the case of `C[C@@H]1CCCCO[C@@H](CN(C)S(=O)(=O)c2ccccc2)[C@@H](C)CN([C@H](C)CO)C(=O)c2cc(NC(=O)Nc3ccc(C(F)(F)F)cc3)ccc2O1` it was “inactive”.

As for `C[C@H]1CN([C@@H](C)CO)C(=O)c2cccc(NC(=O)Nc3cccc4ccccc34)c2O[C@H]1CN(C)C(=O)Nc1ccc(C(F)(F)F)cc1`, the cytotoxicity call was “active”.
